# Data taken from the OligoGym collection.
# Biological target: ABCD4
# Assay: pooled miR-30 sensor sort-seq; sequence = guide strand
# Conditions: shRNA
# Further: reference of the scale not given here.
row,Sequence,sensor-assay potency score (higher = more potent)
1,ATGAGCTGGGTGAAGCAGCTGA,-0.109
2,TAGAAGAGTCGGGCAAAGGAGA,-1.06
3,TAGTAGACGAGGGTGAACGGGG,-0.612

# Biological target: ABCG2
# Assay: as above
# Conditions: shRNA
row,Sequence,sensor-assay potency score (higher = more potent)
1,TATAATACTTGGTAACATCCTC,0.377
2,TAACTCTTGAATGACCCTGTTA,-0.548
3,TTTAAAGTCTTCTTCTCTGTTT,-0.358
4,TAATATTTCTTTCTCAACTGGT,0.563
5,TTTGTCTCTTTGTAGAAGGAGG,-1.31
6,AACATCATCTTGTACCACGTAA,-0.468
7,TACGACTGTGACAATGATCTGA,0.524
8,TGAGATTGACCAACAGACCTGA,0.275
9,TTGAAGACTGTGATCTTCTTCT,0.497
10,TTCAGCTTTTGTCTCTTTGTAG,-0.298
11,TTACCAAATATTCTTCGCCAGT,-1.15
12,TTCTATGAGTGGCTTATCCTGC,-0.526

# Biological target: ABHD14A
# Assay: as above
# Conditions: shRNA
row,Sequence,sensor-assay potency score (higher = more potent)
1,TGCATTGCGTAGCTTCACCACA,-1.6
2,TCTGTGACAGTAGCTGCAGTGT,-1.16
3,TCCATGAAGCAGCACCACCTCC,-1.75
4,TAAGGGTTGGAGTCTTCACAGC,-1.08
5,TAGCTTCACCACAGAGTGGTTG,-1.24
6,TTGCGTAGCTTCACCACAGAGT,0.297
7,TGAGTGGGAGCACCTCGCGGTA,-1.68
8,GAGGTCTGTACCACAGTCGGGC,-1.45
9,TCGAGCCAGGATGTGGTCCAGC,-1.4
10,TTGAGTGGGAGCACCTCGCGGT,0.0609
11,ATGGCCTGCATTGCGTAGCTTC,-1.76

# Biological target: ABHD14B
# Assay: as above
# Conditions: shRNA
row,Sequence,sensor-assay potency score (higher = more potent)
1,TCCATATACAATCAGAGCTGGA,-1.62
2,TTCTGCCAGGTCTCGGAGGAGA,-1.13
3,TGGACTGATCACAACCGGGGGG,-0.281
4,TTGATTTTGTCAGTGCAGATGG,-0.728
5,TGGTTTGTCCAGGTAACAGGGG,-0.958
6,CTGGTCTCCATATACAATCAGA,-2.16
7,TGCTTCAGGTGCTCAAAGCTGG,-0.768
8,ATAGTTGGCAGCATTGATTTTG,-0.758
9,AAAGCTGGTCTGACCCATGGGG,-0.273
10,TTCAGGTGCTCAAAGCTGGTCT,-0.558
11,TTTGTCCAGGTAACAGGGGTGC,-1.14
12,TAGTTGGCAGCATTGATTTTGT,-0.754
